Test results reported in PMC8384837, “Expanding the binding specificity for RNA recognition by a PUF domain”.

Assays:
Experiment in all cases: yeast three-hybrid, YBZ-1, SC-Leu-His + 0.5 mM 3-AT, 4 days
Conditions in all cases: tags: N-Gal4 AD-HA kept; label: inside an RPR1-promoter hybrid RNA with tandem MS2 sites; ssRNA
[1] = molecular target: PUM1 PUF domain R4-TPA (Homo sapiens, UniProt Q14671 828-1176, N971T;H972P;Q975A)
How it was run: (§1)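 Sequencing with Illumina followed PCR amplification of the repeat regions from transformants grown four days on SC-Leu (input) or SC-Leu-His + 0.5 mM 3-AT (selection). The transformants were strain YBZ-1 with a LexA–MS2 coat fusion and a HIS3 reporter, carrying Pumilio-1 PUF domain libraries and matching RNA elements. The interaction score is the log change in variant frequency from input to selection, computed in log2 with a pseudocount of 1 for absent variants.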

[2] = molecular target: PUM1 PUF domain R4-SQS (Homo sapiens, UniProt Q14671 828-1176, N971S;H972Q;Q975S)
How it was run: as §1

[3] = molecular target: PUM1 PUF domain R5-CRR (Homo sapiens, UniProt Q14671 828-1176, Q1011R)
How it was run: as §1

[4] = molecular target: PUM1 PUF domain R8-QWF (Homo sapiens, UniProt Q14671 828-1176, N1122Q;Y1123W;Q1126F)
How it was run: as §1

[5] = molecular target: PUM1 PUF domain R7-ISR (Homo sapiens, UniProt Q14671 828-1176, S1079I;N1080S;E1083R)
How it was run: as §1

[6] = molecular target: PUM1 PUF domain R3-LSS (Homo sapiens, UniProt Q14671 828-1176, C935L;R936S;Q939S)
How it was run: as §1

[7] = molecular target: T1, PUM1 PUF domain R6-TRE (Homo sapiens, UniProt Q14671 828-1176, N1043T;Y1044R;Q1047E)
T1 sequence: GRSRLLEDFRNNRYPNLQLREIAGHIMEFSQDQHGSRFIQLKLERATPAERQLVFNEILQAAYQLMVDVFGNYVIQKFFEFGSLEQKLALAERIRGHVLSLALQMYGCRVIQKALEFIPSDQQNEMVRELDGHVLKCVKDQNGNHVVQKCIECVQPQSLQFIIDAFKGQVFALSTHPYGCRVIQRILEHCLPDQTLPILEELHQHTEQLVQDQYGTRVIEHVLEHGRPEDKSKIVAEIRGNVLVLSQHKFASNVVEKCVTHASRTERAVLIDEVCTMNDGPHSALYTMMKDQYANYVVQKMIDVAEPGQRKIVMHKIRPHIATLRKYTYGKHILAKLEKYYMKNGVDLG
How it was run: as §1

[8] = molecular target: PUM1 PUF domain R1-NCS (Homo sapiens, UniProt Q14671 828-1176, S863N;R864C;Q867S)
How it was run: as §1

[9] = molecular target: PUM1 PUF domain R1-CRR (Homo sapiens, UniProt Q14671 828-1176, S863C;Q867R)
How it was run: as §1

[10] = molecular target: PUM1 PUF domain R5-KNS (Homo sapiens, UniProt Q14671 828-1176, C1007K;R1008N;Q1011S)
How it was run: as §1

Sequence of PUM1 PUF domain R4-TPA (Q14671 828-1176 N971T/H972P/Q975A): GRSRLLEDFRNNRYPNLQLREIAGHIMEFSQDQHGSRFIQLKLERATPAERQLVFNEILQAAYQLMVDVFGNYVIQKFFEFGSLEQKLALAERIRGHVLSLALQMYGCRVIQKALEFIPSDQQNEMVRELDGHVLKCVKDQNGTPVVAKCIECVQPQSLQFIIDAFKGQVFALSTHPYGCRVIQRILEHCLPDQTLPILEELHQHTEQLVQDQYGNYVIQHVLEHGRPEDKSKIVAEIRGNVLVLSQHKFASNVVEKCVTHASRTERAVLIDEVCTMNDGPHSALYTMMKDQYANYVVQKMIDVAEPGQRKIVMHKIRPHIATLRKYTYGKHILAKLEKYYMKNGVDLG

GGCUAGAACUAGUGGAUCCCCCGGCGCCCGGCGGCUCGAGCCCGGGUAAGUGUACAUAGUCUGCAUGCCGCCGGGCGCCAUGCCUGCAGGUCGACUCUAGAAAACAUG
binding signal [1]: 3.56 log2 enrichment (interaction score)

GGCUAGAACUAGUGGAUCCCCCGGCGCCCGGCGGCUCGAGCCCGGGUAAGUGUAAAUAGUCUGCAUGCCGCCGGGCGCCAUGCCUGCAGGUCGACUCUAGAAAACAUG
binding signal [1]: 3.35 log2 enrichment (interaction score) | binding signal [2]: 2.72 log2 enrichment (interaction score) | binding signal [3]: 2.75 log2 enrichment (interaction score) | binding signal [4]: 2.1 log2 enrichment (interaction score)

GGCUAGAACUAGUGGAUCCCCCGGCGCCCGGCGGCUCGAGCCCGGGUAAGUUUAAAUAGUCUGCAUGCCGCCGGGCGCCAUGCCUGCAGGUCGACUCUAGAAAACAUG
binding signal [5]: 5.98 log2 enrichment (interaction score)

GGCUAGAACUAGUGGAUCCCCCGGCGCCCGGCGGCUCGAGCCCGGGUAAGUGUAAGUAGUCUGCAUGCCGCCGGGCGCCAUGCCUGCAGGUCGACUCUAGAAAACAUG
binding signal [6]: 5.06 log2 enrichment (interaction score)

GGCUAGAACUAGUGGAUCCCCCGGCGCCCGGCGGCUCGAGCCCGGGUAAGCGUAAAUAGUCUGCAUGCCGCCGGGCGCCAUGCCUGCAGGUCGACUCUAGAAAACAUG
binding signal [4]: 2.87 log2 enrichment (interaction score)

GGCUAGAACUAGUGGAUCCCCCGGCGCCCGGCGGCUCGAGCCCGGGUAAGUGGAAAUAGUCUGCAUGCCGCCGGGCGCCAUGCCUGCAGGUCGACUCUAGAAAACAUG
binding signal [7]: 5.05 log2 enrichment (interaction score)

GGCUAGAACUAGUGGAUCCCCCGGCGCCCGGCGGCUCGAGCCCGGGUAAGUGUAAAUUGUCUGCAUGCCGCCGGGCGCCAUGCCUGCAGGUCGACUCUAGAAAACAUG
binding signal [8]: 3.38 log2 enrichment (interaction score) | binding signal [9]: 0.67 log2 enrichment (interaction score)

GGCUAGAACUAGUGGAUCCCCCGGCGCCCGGCGGCUCGAGCCCGGGUAAGUGUAAAUCGUCUGCAUGCCGCCGGGCGCCAUGCCUGCAGGUCGACUCUAGAAAACAUG
binding signal [9]: 2.5 log2 enrichment (interaction score)

GGCUAGAACUAGUGGAUCCCCCGGCGCCCGGCGGCUCGAGCCCGGGUAAGUGUCAAUAGUCUGCAUGCCGCCGGGCGCCAUGCCUGCAGGUCGACUCUAGAAAACAUG
binding signal [10]: 4.54 log2 enrichment (interaction score) | binding signal [3]: 4.63 log2 enrichment (interaction score)

GGCUAGAACUAGUGGAUCCCCCGGCGCCCGGCGGCUCGAGCCCGGGUAAGUGUAUAUAGUCUGCAUGCCGCCGGGCGCCAUGCCUGCAGGUCGACUCUAGAAAACAUG
binding signal [1]: 4.12 log2 enrichment (interaction score) | binding signal [2]: 0.2 log2 enrichment (interaction score)

GGCUAGAACUAGUGGAUCCCCCGGCGCCCGGCGGCUCGAGCCCGGGUAAGUGUAAUUAGUCUGCAUGCCGCCGGGCGCCAUGCCUGCAGGUCGACUCUAGAAAACAUG
binding signal [6]: 3.25 log2 enrichment (interaction score)
